Records with an inconclusive call do not appear. Where a call stands in place of a potency, no number is given. Activity calls are given as the source filed them. Calls come from the whole dose curve; as a rule, active = well fitted inhibition curve with a large enough effect; inconclusive = small, poorly fitted or top-dose-only effect; inactive = flat fitted curve, though single readings scatter.

This assay is described as follows: Secondary Assay for lipid storage modulators: Cytotoxcity for probe SAR. To be noted: Drosophila S3 cells viability, CellTiter-Glo luminescence, 24 h, with oleic acid added (1 µL, 400 µM); series mostly up to 46.1 µM. Summed up:
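Drosophila S3 embryonic cells, 5,000/well, exposed to compound at several concentrations with 400 uM oleic acid stock added, 24 h at 24 degrees C; viability by CellTiter-Glo luminescence.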
For orientation: Cellular ATP, detected with luciferase, serves as a proxy for viable cell number.
For the compound `CCOc1ccc(CCNC(=O)c2cccs2)cc1OCC`, the Potency entry is “inactive”.
Take `CCOC(=O)C1CCN(C(C)C(=O)NC(=O)NC2CCCCC2)CC1` (stereo not drawn): the Potency result was “inactive”.
The entry for `CCOc1ccc(CCNC(=O)c2ccccn2)cc1OCC` is “inactive”.
With `COc1ccc(Cl)cc1NC(=S)N1CCN(c2ccccc2F)CC1` the entry was “inactive”.
With `CCOc1ccc(CCNC(=O)c2cc3sccc3n2Cc2ccc(-n3cncn3)cc2)cc1OCC` the entry was “inactive”; with `Cc1cc(NC(=O)Nc2ccc(N(C)C)cc2)c2cc(F)cc(F)c2n1`, 12.5 µM (active).
`CCOc1ccc(CCNC(C)=O)cc1OCC`: the Potency entry was “inactive”.
In the case of `COc1cc(NC(=S)N2CCN(c3ccccn3)CC2)c(OC)cc1Cl`, the Potency result was “inactive”.
For the compound `CCOc1ccc(CCNC(=O)c2ccc(C3(C(F)(F)F)N=N3)cc2)cc1OCC`, the Potency result was “inactive”.
Turning to `CCOc1ccc(CCNC(=O)C2(c3ccccc3)CC2)cc1OCC`, the Potency entry was “inactive”.
In the case of `CCOc1ccc(CCNC(=O)Cc2ccccc2)cc1OCC`, the Potency entry was “inactive”.
Consider `Cc1ccc(-c2cnc(SCC(=O)Nc3nccs3)n2Cc2ccco2)cc1`, for which the Potency result is “inactive”.
With `O=C(NC1CCCCC1)NC1(C(=O)N2CCCC2)CCCCC1` the entry was “inactive”; with `O=C(NCCc1ccc2c(c1)OCO2)c1cc2sccc2n1Cc1ccccc1`, “inactive”.
Take `O=C(CSc1nnc(NCc2ccccc2)s1)Nc1nc(-c2ccc(F)c(F)c2)cs1`: the Potency result was “inactive”.
The entry for `COc1ccc(-c2csc(NC(=O)CSc3nnc(NC4CC4)s3)n2)cc1OC` is “inactive”; for `COc1ccc(Cl)cc1NC(=O)N1CCN(c2ccccn2)CC1` it is “inactive”.
The figure for `O=C(NC1CCCc2c1cnn2-c1ccc(F)cc1F)c1cccc(=O)[nH]1` (stereo not drawn) is 2.81 µM (active); for `O=C(NC1CCCc2c1cnn2-c1ccc(F)cc1F)c1cccc(F)c1F` (stereo not drawn) it is 14.1 µM (active).
For `CCn1c(C(=O)NCCc2ccc(OC)c(OC)c2)cc2sccc21`, the Potency entry was “inactive”.
With `CCc1sc(NC(=O)Cc2cccs2)nc1-c1ccccc1` the entry was “inactive”; with `CCCn1c(-c2ccc(OC)cc2)cnc1SCC(=O)Nc1nc(C)c(C)s1`, “inactive”.
In the case of `CCOC(=O)C1CCN(C(=O)C2(NC(=O)NCc3ccccc3)CCCCC2)CC1`, the Potency result is “inactive”.
In the case of `Cc1ccc(NC(=O)c2ccc(CN3CCN(C)CC3)cc2)cc1Nc1nc(-c2cccnc2)cs1`, the Potency entry was “inactive”.
With `COc1ccc(Cl)cc1NC(=S)N1CCN(c2cccc(Cl)c2)CC1` the entry was “inactive”; with `CC(=O)NCc1ccc(-c2csc(NC(=O)Cc3cccs3)n2)cc1`, “inactive”.
The entry for `CCn1c(-c2ccc(C)cc2)cnc1SCC(=O)Nc1nc(C)cs1` is “inactive”.
With `COc1ccc(Cl)cc1NC(=S)N1CCN(c2ccc(F)cc2)CC1` the entry was “inactive”.

For the origin of these results see PubChem BioAssay AID488908 (National Center for Advancing Translational Sciences (NCATS), 2010).
